Experimental data reported in PubChem BioAssay (EPA / NIEHS).
“And” between values parts separate entries of the source, which are not always exact repeats. Identical values can stand only once. Results filed as inconclusive are left out. Some structures have more than one record in an assay (separate samples or runs), and their calls can disagree. The source made the active and inactive calls. Rule for the calls: active = hit-call score of the fitted dose curve at least 0.9, where 1 is the maximum; inconclusive = response in the unintended direction; inactive = score below 0.9.

test system: not listed separately; experiment: TOX21_p53_BLA_p2_viability: Viability Assessment in the Tox21 HCT-116 p53 Agonism Beta-lactamase Assay, Phase 2 (AID 2283591);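 note: compound exposure lasted 16 h at 37 °C; actives lower the ATP signal meaning cytotoxicity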
How it was run: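 HCT116 p53-bla cells, 4000/well, dosed after 5 h plating (217-fold dilution of DMSO stocks) and incubated 16 h at 37C. Viability taken as cellular ATP by CellTiter-Glo luminescence after 30 min RT; signal loss marks cytotoxicity.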

Compound | outcome | AC50
C=Cc1ccc(C)cc1 | inactive | –
O=C1c2ccccc2C(=O)c2c(O)ccc(O)c21 | inactive | –
CCCCCc1ccco1 | inactive | –
CN(C)CCOc1ccc(/C(=C(/CCCl)c2ccccc2)c2ccccc2)cc1 | inactive | 58.1 µM (active)
Nc1ccc2c(O)cc(S(=O)(=O)O)cc2c1 | inactive | –
N[C@@H](Cc1cc(I)c(Oc2cc(I)c(O)c(I)c2)c(I)c1)C(=O)O | inactive | –
Nc1ccc(N)c2c1C(=O)c1ccccc1C2=O | inactive | –
CCN(CCN)c1cccc(C)c1 | inactive | –
Clc1ccc(C(c2ccccc2Cl)C(Cl)Cl)cc1 (centres undefined) | – | 46.1 µM (active) and 30.1 µM (active)
Cc1ncc([N+](=O)[O-])n1CCO | inactive | –
CC1(C)C2=CCCC(C)(C)[C@]23CC[C@H]1C3 | inactive | –
OCCCCC(O)CO (centres undefined) | inactive | –
COC(=O)C=C(C)CCC=C(C)C | inactive | –
CCCCCCCC(=O)OCC(O)CO (centres undefined) | inactive | –
IC(I)I | inactive | –
C=C1CC[C@H](O)C/C1=C/C=C1\CCC[C@]2(C)[C@@H]([C@H](C)/C=C/[C@H](C)C(C)C)CC[C@@H]12 | inactive | 71.1 µM (active)
CCOC(=O)C(C#N)=C(c1ccccc1)c1ccccc1 | inactive | –
CC(C)(C)CC(C)(C)c1ccc(OCCOCC[N+](C)(C)Cc2ccccc2)cc1 | – | 37.1 µM (active) and 32.8 µM (active)
C=CCCCCCCCCCC | inactive | –
CC(C)=CCCC(C)CCOC=O (centres undefined) | inactive | –
CSc1c(Cl)c(Cl)c(Cl)c(Cl)c1Cl | inactive | –
CCC(C)c1cc([N+](=O)[O-])cc([N+](=O)[O-])c1OC(=O)OC(C)C (centres undefined) | inactive | –

biological target: Cellular tumor antigen p53 (Homo sapiens) (UniProt P04637); experiment: TOX21_p53_BLA_p2_ratio: Tox21 HCT-116 p53 Agonism Beta-lactamase Assay, Ratio, Phase 2 (AID 2283592)
How it was run: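 DMSO-normalized, positive-direction endpoint derived from the 460 nm/530 nm FRET ratio in HCT116 p53 beta-lactamase reporter cells exposed 16 h at 37C and loaded with CCF4-AM for 2 h.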

Cellular tumor antigen p53 (Homo sapiens), sequence (P04637 whole entry, looked up): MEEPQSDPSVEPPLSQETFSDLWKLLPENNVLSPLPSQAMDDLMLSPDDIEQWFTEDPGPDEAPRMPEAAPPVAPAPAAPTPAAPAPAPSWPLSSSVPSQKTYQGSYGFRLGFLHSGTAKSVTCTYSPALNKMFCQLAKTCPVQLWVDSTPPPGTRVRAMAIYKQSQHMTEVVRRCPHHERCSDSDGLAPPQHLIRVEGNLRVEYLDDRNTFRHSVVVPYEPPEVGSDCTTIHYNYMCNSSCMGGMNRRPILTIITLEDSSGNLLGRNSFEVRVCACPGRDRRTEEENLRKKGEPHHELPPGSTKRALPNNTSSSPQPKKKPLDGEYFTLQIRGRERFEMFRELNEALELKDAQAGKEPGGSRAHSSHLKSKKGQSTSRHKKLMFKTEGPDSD

Compound | outcome | AC50
C=Cc1ccc(C)cc1 | inactive | –
O=C1c2ccccc2C(=O)c2c(O)ccc(O)c21 | inactive | –
CCCCCc1ccco1 | inactive | –
CN(C)CCOc1ccc(/C(=C(/CCCl)c2ccccc2)c2ccccc2)cc1 | inactive | 74.9 µM (active)
Nc1ccc2c(O)cc(S(=O)(=O)O)cc2c1 | – | 23.1 µM (active) and 18.3 µM (active)
N[C@@H](Cc1cc(I)c(Oc2cc(I)c(O)c(I)c2)c(I)c1)C(=O)O | inactive | 43.6 µM (active)
Nc1ccc(N)c2c1C(=O)c1ccccc1C2=O | – | 7.9 µM (active)
CCN(CCN)c1cccc(C)c1 | inactive | –
Clc1ccc(C(c2ccccc2Cl)C(Cl)Cl)cc1 (centres undefined) | – | 83.3 µM (active) and 39.1 µM (active)
Cc1ncc([N+](=O)[O-])n1CCO | inactive | –
CC1(C)C2=CCCC(C)(C)[C@]23CC[C@H]1C3 | inactive | –
OCCCCC(O)CO (centres undefined) | inactive | –
COC(=O)C=C(C)CCC=C(C)C | inactive | –
CCCCCCCC(=O)OCC(O)CO (centres undefined) | inactive | –
IC(I)I | inactive | –
C=C1CC[C@H](O)C/C1=C/C=C1\CCC[C@]2(C)[C@@H]([C@H](C)/C=C/[C@H](C)C(C)C)CC[C@@H]12 | inactive | 76.4 µM (active) and 45.8 µM (active)
CCOC(=O)C(C#N)=C(c1ccccc1)c1ccccc1 | inactive | –
CC(C)(C)CC(C)(C)c1ccc(OCCOCC[N+](C)(C)Cc2ccccc2)cc1 | – | 56.2 µM (active) and 34.8 µM (active)
C=CCCCCCCCCCC | inactive | –
CC(C)=CCCC(C)CCOC=O (centres undefined) | inactive | –
CSc1c(Cl)c(Cl)c(Cl)c(Cl)c1Cl | inactive | –
CCC(C)c1cc([N+](=O)[O-])cc([N+](=O)[O-])c1OC(=O)OC(C)C (centres undefined) | – | 7.55 µM (active)
